# Test results published in PubChem BioAssay (NCATS).
# Results filed as inconclusive are left out. A number with no mark means an inactive call. Activity calls are given as the source filed them. Calls follow the shape of the dose curve; as a rule, active = well fitted cell-killing curve with a large enough effect; inconclusive = small, poorly fitted or top-dose-only effect, or effect the other way; inactive = flat fitted curve, though single readings scatter.
# Test: qHTS assay for cell viability of the p53RE-bla HCT-116 cell line (AID 743292); also: nearly all actives have a fitted effect of over 55% in size
# Conditions: p53RE-bla HCT-116 viability, ATP luminescence, 16 h; series mostly up to 95 µM; activity change, negative = cytotoxicity: at the top concentration
# From the text: U.S. Tox21 Program National Center for Advancing Translational Sciences [NCATS] NIH Chemical Genomics Center [NCGC] U.S. Environmental Protection Agency [EPA] National Institutes of Environmental Health Sciences [NIEHS] National Toxicology Program [NTP] U.S. Food and Drug Administration [FDA] Tox21 Assay Overview: The CellTiter-Glo Luminescent Cell Viability Assay (Promega, Madison, WI) is a homogeneous method to determine the number of viable cells in culture based on quantitation of the ATP present, which signals the presence of metabolically active cells. This cell viability assay was used to screen environmental chemicals in the CellSensor p53RE-bla HCT-116 cell line (Invitrogen).
# Tox21 Assay Protocol Summary: Cell viability after compound treatment was measured using a luciferase-coupled ATP quantitation assay (CellTiter-Glo viability assay, Promega, Madison, WI) in CellSensor p53RE-bla HCT-116 cell line (Invitrogen). Total intracellular ATP content corresponds to the number of metabolically competent cells after compound treatment. The cells were dispensed at 4,000 cells/5 uL/well in 1,536-well white/solid bottom assay plates using a Flying Reagent Dispenser (Aurora Discovery, San Diego, CA). The cells were incubated for 5 h at 37 C, followed by the addition of 23 nL of compounds dissolved in DMSO, positive controls or DMSO only using a pintool work station (Kalypsys, San Diego, CA). The assay plates were incubated for 16 h at 37 C, followed by the addition of 5 uL/well of CellTiter-Glo reagent. After 30 min incubation at room temperature, the luminescence intensity of the plates was measured using a ViewLux plate reader (PerkinElmer, Shelton, CT).
# % is scaled to controls: 0 for no effect and ±100 for the full control effect; potency is read from the fitted curve at half-maximal effect.
Structure (SMILES),"activity change, negative = cytotoxicity [%]",Potency
COP(=S)(OC)SCN1C(=O)c2ccccc2C1=O,6.7,–
NCCc1ccc(O)cc1,0.406,–
Nc1ccc([As](=O)(O)O)cc1,-1.75,–
CC(C)NC(C)C,-0.268,–
CC1(C)C(C=C(Cl)Cl)C1C(=O)OC(C#N)c1cccc(Oc2ccccc2)c1 (configuration not stated),-5.71,–
C[C@]1(O)CC[C@H]2[C@@H]3CCC4=CC(=O)CC[C@]4(C)[C@@]3(F)[C@@H](O)C[C@@]21C,8.63,–
O=C1c2ccccc2C(=O)c2ccccc21,-2.02,–
CN1C[C@H](C(=O)N[C@]2(C)O[C@@]3(O)[C@@H]4CCCN4C(=O)[C@H](Cc4ccccc4)N3C2=O)C=C2c3cccc4[nH]cc(c34)C[C@H]21,–,inactive
C[C@]12CCC(=O)C=C1CC[C@@H]1[C@@H]2CC[C@]2(C)C(=O)CC[C@@H]12,–,inactive
CCCC(C)(COC(N)=O)COC(N)=O,–,inactive
COP(=S)(OC)Oc1ccc(SC)c(C)c1,–,inactive
O=P1(N(CCCl)CCCl)NCCCO1 (configuration not stated),–,inactive
COc1cc(OC)c(OC)cc1C=O,-8.12,–
CCC(C)(C)c1ccc(O)cc1,–,inactive
Nc1nc(N)nc(NC2CC2)n1,-2.63,–
Nc1ccccc1C(=O)O,-9.62,–
CC(C)c1cccc(C(C)C)c1O,4.24,–
COP(=S)(OC)Oc1cc(Cl)c(Cl)cc1Cl,6.39,–
Nc1ccccc1,0.0959,–
Clc1ccc(C(c2ccc(Cl)cc2)C(Cl)(Cl)Cl)cc1,–,50.1 µM (active)
[N-]=[N+]=CC(=O)OC[C@H](N)C(=O)O,-2.4,–
COC(=O)C(c1ccccc1)C1CCCCN1 (configuration not stated),–,inactive
O=C(O)CCCc1ccc(N(CCCl)CCCl)cc1,–,inactive
C[C@]12CCC(=O)C=C1CC[C@@H]1[C@@H]2CC[C@@]2(C)[C@H]1CC[C@]2(C)O,4.46,–
O=C1c2ccccc2C(=O)C1C(=O)C(c1ccccc1)c1ccccc1,0.325,–
Oc1ccc(Cl)cc1,-8.83,–
CCOC(=O)CC(SP(=S)(OC)OC)C(=O)OCC (configuration not stated),–,inactive
